Screening results deposited in PubChem BioAssay by National Center for Advancing Translational Sciences (NCATS).
TDP1 cell noCPT – qHTS for Inhibitors of human tyrosyl-DNA phosphodiesterase 1 (TDP1): qHTS in cells in absence of CPT; DT40 Tdp1-/- hTDP1 cells, no CPT, ATP luminescence, 48 h; Potency, µM (series often up to 46.2 µM), for the others: at the highest dose activity change, negative = growth inhibition, actives largely listed as inhibitors; 420,000 tested, 15% active; also: potency is read from the fitted curve at half-maximal effect; nearly all actives have a fitted effect of over 55% in size
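Growth of hTDP1-complemented DT40 Tdp1-knockout cells is measured by ATP luminescence after at least 48 hr compound exposure at 37 °C, with DMSO substituting for the 20 nM CPT used in the parallel screen.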
TDP1 cell CPT – growth inhibition of DT40 Tdp1-/-;hTDP1 cells with camptothecin (screen for TDP1 inhibitors). chicken DT40 Tdp1-/-;hTDP1 cells + 20 nM CPT, ATP luminescence, 48 h. Potency, µM (series often up to 46.2 µM), for inactives: top-dose activity change, negative = growth inhibition, most hits filed as inhibitors. 420,000 tested, 12% active. AID 686979; also: potency is read from the fitted curve at half-maximal effect; nearly all actives have a fitted effect of over 55% in size
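Cell growth measured by CellTiter-Glo luminescence after a minimum 48 h, 37 C compound exposure with 20 nM CPT in Tdp1-knockout DT40 cells stably expressing hTDP1, seeded 400/well; qHTS titration format.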
IL-1B inflam inh – blocks inflammasome-driven IL-1 beta release | THP-1 LPS/ATP IL-1B secretion, AlphaLISA, 16 h; active compounds read low | activity change, % at 57.5 µM | 360,000 tested, 4.7% active | AID 743279; in the data active = activity change below about -50%; inconclusive = mostly about -30% to -49%
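Secreted IL-1B measured by AlphaLISA bead assay after 16 h compound exposure of THP-1 cells; compounds (final up to 57.5 uM) added 1 h before LPS (250 ng/mL) and ATP (1.25 mM) stimulation; lower signal means less secretion.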
HT1080 IDH1KD tx – kills HT-1080 cells with IDH1 knockdown; HT-1080 IDH1 knockdown viability, ATP luminescence, 48 h; Potency, µM (series often up to 46.1 µM), for inactives: at the highest dose activity, negative = toxicity, hits mostly cytotoxic; 360,000 tested, 2% active; AID 686971;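 also: potency is read from the fitted curve at half-maximal effect; 0% = DMSO wells and -100% = cell-free medium wells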
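Cytotoxicity counter-line: IDH1KD HT-1080, 48 h, CellTiter-Glo. Curves classed by r2, magnitude and activity.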
HT1080-NT tox – kills 2HG-producing HT-1080-NT fibrosarcoma cells; HT-1080-NT fibrosarcoma viability, CellTiter-Glo ATP luminescence, 48 h; Potency, µM (highest dose often 46.1 µM), for inactives: at the top dose activity, negative = less viability, hits mostly cytotoxic; 360,000 tested, 1.6% active;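 also: NT is the 2HG producing partner of a matched IDH1 knockdown line; potency is read from the fitted curve at half-maximal effect; 0% = DMSO-treated cells and -100% = media-only wells without cells; nearly all actives have a fitted effect of over 55% in size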
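Toxicity toward the 2HG-producing NT line was scored as %Activity, normalised to DMSO and no-cell wells, from CellTiter-Glo luminescence after 48 hours' treatment.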
The depositor's hits bear a star; ? = inconclusive; nt = no result shown; [ ] = remark or other dose. The list is not random: actives were taken first. Their share in the collection is about 19%. Unless noted, calls follow the shape of the dose curve; as a rule, active = well fitted curve in the direction sought with a large enough effect; inconclusive = small, poorly fitted or top-dose-only effect, or another doubt; inactive = no such curve, though single readings can be large; an effect the other way counts as inactive or inconclusive. Unless noted, % is scaled to controls: 0 for no effect and ±100 for the full control effect.

SMILES | TDP1 cell noCPT | TDP1 cell CPT | IL-1B inflam inh | HT1080 IDH1KD tx | HT1080-NT tox
Cc1c(C(=O)NCc2cccnc2)oc2ccc(S(=O)(=O)N3CCCCC3)cc12 | 14µM* | 10µM* | -5 | 14µM* | ?
COc1cc(C(C)=O)ccc1Oc1ncnc2c1cnn2-c1ccc(F)cc1 | 9.2µM* | ? | -12 | 6% | 6%
O=C(Cn1c(=O)c2cccn2c2ccc(F)cc21)NCCCN1CCN(c2ccccc2F)CC1 | ? | ? | -11 | ? | ?
CC(=O)c1ccc(NC(=O)CSc2nnc3ccc(-c4ccc(Cl)cc4)nn23)cc1 | -11% | -12% | nt | nt | nt
COc1ccc(S(=O)(=O)n2nc(-c3ccc(Cl)cc3)cc2N)cc1 | ? | ? | -11 | 18µM* | 18µM*
CCc1ccc(/C=N/n2c(C)cc(C)c(C#N)c2=O)cc1 | -24% | -3% | 27 | 13% | 6%
CC(=NNC(=S)N1CC2CCC(CC2)C1)c1cnccn1 | -116% | -113% | -107* | ? | ?
O=C(NCc1ccc(Cl)c(Cl)c1)c1cc(C2CCCCN2C(=O)C2CCCCC2)on1 (stereo not drawn) | 18µM* | 16µM* | -27 | -23% | -14%
COc1ccc(-c2nc3ccccc3c(=O)n2CCOc2ccc(C)cc2C)cc1 | -24% | -10% | 13 | 9% | 5%
CCN1CCN(c2ncnc3c2c(-c2ccccc2)cn3-c2ccc(F)cc2)CC1 | ? | ? | -15 | 12% | -3%
Cc1cc2nc(C3CCCCC3)c(Cc3ccccc3C(F)(F)F)n2c(C)c1Br | ? | ? | 54 | -1% | 3%
CCOC(=O)C1CCN(c2c(Nc3ccc(C)c(C)c3)c(=O)c2=O)CC1 | -22% | ? | -1 | 9% | 12%
O=C(N(c1ccccc1)c1ccccc1)n1ccnc1 | -12% | -1% | -7 | 4% | 2%
O=S(=O)(CCN1CCSCC1)c1ccc(Cl)cc1 | 7% | 5% | -73* | -13% | -1%
COc1ccc(NC(=O)c2sc3nc(-c4ccc(OC)cc4)cc(C(F)(F)F)c3c2N)cc1 | 1.8µM* | 2.9µM* | nt | nt | nt
CS(=O)(=O)c1cccc(NC(=O)C2CC2)c1 | 0% | -11% | 13 | 23% | 11%
CC(C)(O)CN(C(=O)C(c1ccccc1)c1ccccc1)C1CCCCC1 | ? | ? | -63* | 13% | 5%
OC[C@@H]1CN(Cc2ccc3c(c2)OCO3)C[C@H](n2cnc3c(NCc4ccc(F)cc4)ncnc32)O1 | ? | ? | -2 | -15% | 2%
COc1cc(-c2nc3cccc(C)n3c2NCC2CCCO2)ccc1O (stereo not drawn) | ? | -14% | -21 | -1% | -6%
COc1cc(/C=C/C(=O)O)ccc1OS(=O)(=O)c1ccc(C)cc1 | -2% | -21% | -1 | -10% | -4%
CCCC1CCc2c(c3ccccc3[nH]c2=O)O1 (stereo not drawn) | ? | ? | 3 | -21% | -6%
OCC#Cc1ncc(C(F)(F)F)cc1Cl | 7.3µM* | 5.2µM* | 5 | ? | 21µM*
CCOc1ccc(N2C(=O)CC(Sc3n[nH]c(-c4ccccc4)n3)C2=O)cc1 (stereo not drawn) | 7.3µM* | 7.3µM* | 4 | 1% | 1%
COc1ccc(CCNC(=O)c2ccc(F)c(S(=O)(=O)N3CCCCC3)c2)cc1 | 23µM* | ? | 22 | -21% | -15%
Cc1cc(C)nc(N/N=C/C2=C(N3CCOCC3)C(=C\c3ccc(Cl)cc3)/CC2)n1 | 16µM* | 23µM* | -25 | -23% | -23%
SMILES | TDP1 cell noCPT | TDP1 cell CPT | IL-1B inflam inh | HT1080 IDH1KD tx | HT1080-NT tox
O=S(=O)(c1ccc(F)cc1)N1CCN(Cc2cc3c(cc2Br)OCCO3)CC1 | ? | ? | -2 | -1% | -3%
c1ccc(CNc2ncnc3sccc23)cc1 | 7.3µM* | 8.2µM* | 13 | ? | ?
CCC(=O)Nc1cc(=O)[nH]c2nc(-c3ccc(Cl)cc3)nn12 | 18µM* | ? | 17 | 2% | 11%
N#Cc1c(N2CCN(C(=O)c3ccco3)CC2)nc(-c2ccccc2)c2c1CCCC2 | ? | 26µM* | -52* | ? | ?
O=S(=O)(c1ccc(Cl)cc1)N1CCC2(CC1)CO2 | -32% | ? | -57* | -5% | 2%
O=C(COC(=O)c1cccs1)NC1CCCC1 | -13% | 5% | 9 | 6% | 9%
Cc1ccc(S(=O)(=O)NCCC2=CCCCC2)cc1 | -26% | -8% | -29 | -7% | 4%
COc1ccc(OC)c(-c2nn(-c3ccccc3)cc2C(=O)NC2(C)CCS(=O)(=O)C2)c1 (stereo not drawn) | -19% | 5% | 0 | 0% | 2%
Cc1ccc(CN2CCN(C3CCN(S(=O)(=O)N(C)C)CC3)C(=O)C2=O)cc1 | 10% | 2% | nt | nt | nt
Cc1cc(Cl)ccc1NC(=O)CCC(=O)N/N=C/c1cc([N+](=O)[O-])ccc1O | 8.2µM* | 6.5µM* | 68 | -22% | -18%
O=S(=O)(c1ccccc1)N1CCC2(CC1)CO2 | -19% | ? | -8 | -20% | -22%
CCc1ccccc1NC(=O)c1nnn(-c2ccc(F)cc2)c1C | ? | -17% | nt | nt | nt
O=C(OCCN1C(=O)c2cccc3c(N4CCOCC4)ccc(c23)C1=O)c1cccc(Cl)c1 | 8.2µM* | 18µM* | -4 | 9.2µM* | 15µM*
Clc1ccc2c(c1)C1OCCC1C(c1ccco1)N2 (stereo not drawn) | ? | ? | -74* | -29% | -30%
C=CCOc1cccn2c(N(C)C(=O)c3ccc(OC)cc3)c(CC)nc12 | -22% | ? | 0 | ? | 20%
CC(=O)N1CCCc2cc(S(=O)(=O)N3CCCC(C(=O)Nc4cccc(C)c4)C3)ccc21 (stereo not drawn) | -18% | -28% | -17 | -14% | 3%
CCc1nc(NC(=O)c2sc(C)nc2C)sc1C(=O)OC | -1% | -8% | -2 | 0% | -1%
CC(C)N(Cc1nc(-c2ccc3c(c2)OCO3)no1)Cc1nccn1C | ? | -27% | -2 | -11% | -1%
O=C(NCCc1ccc(Cl)cc1)c1cnc2sc(N3CCOCC3)nn2c1=O | 1% | -4% | nt | nt | nt
Cc1ccc(-c2nnc(Nc3ccc(O)cc3)c3ccccc23)cc1S(=O)(=O)NC(C)(C)CO | 8.2µM* | 16µM* | nt | nt | nt
Cc1[nH]c2ccc(C(=O)OC(C)C(=O)N(C)C3CCCCC3)cc2c1C (stereo not drawn) | ? | ? | -81* | -3% | -10%
COc1ccc(C2(CNC(=O)Cc3ccccc3)CCCC2)cc1OC | 13µM* | ? | 4 | 2%[9.24 µM] | 1%
